From PubChem BioAssay (NCATS)
Inconclusive results are not listed. Activity calls are given as the source filed them. Calls come from the whole dose curve; as a rule, active = well fitted curve in the direction sought with a large enough effect; inconclusive = small, poorly fitted or top-dose-only effect, or another doubt; inactive = no such curve, though single readings can be large; an effect the other way counts as inactive or inconclusive.

target: ATP-dependent 6-phosphofructokinase (Trypanosoma brucei brucei) (UniProt O15648); assay: qHTS Assay to Find Inhibitors of T. brucei phosphofructokinase: hit validation (AID 492961);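 note: luminescence reports ADP formed as PFK phosphorylates fructose-6-phosphate with ATP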; settings: T. brucei PFK, ADP-Glo luminescence; series mostly up to 51.4 µM; activity change, negative = inhibition: at the top concentration
How it was run: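 Inhibition of parasite PFK is measured as reduced ADP formation, quantified via luciferase after ATP depletion. Assay used 0.1 mM ATP, 0.5 mM F6P, 1.25 nM enzyme, 45 min incubation.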
% is set by controls: 0 for no effect and ±100 for the full control effect.

Sequence of ATP-dependent 6-phosphofructokinase (Trypanosoma brucei brucei) (O15648 whole entry, looked up): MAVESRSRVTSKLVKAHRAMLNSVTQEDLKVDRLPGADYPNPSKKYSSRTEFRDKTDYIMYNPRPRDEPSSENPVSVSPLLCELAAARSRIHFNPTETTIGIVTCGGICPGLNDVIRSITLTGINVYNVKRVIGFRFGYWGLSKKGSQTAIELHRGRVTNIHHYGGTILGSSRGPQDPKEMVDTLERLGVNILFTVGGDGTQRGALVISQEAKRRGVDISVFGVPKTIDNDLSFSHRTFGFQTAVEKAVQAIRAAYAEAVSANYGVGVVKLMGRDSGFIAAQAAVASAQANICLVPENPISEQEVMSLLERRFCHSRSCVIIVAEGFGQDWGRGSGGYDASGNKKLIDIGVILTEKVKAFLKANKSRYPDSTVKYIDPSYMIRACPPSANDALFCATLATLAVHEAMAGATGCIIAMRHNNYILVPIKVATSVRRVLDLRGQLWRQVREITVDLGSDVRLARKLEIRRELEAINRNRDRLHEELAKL

SMILES | activity change, negative = inhibition
CCN(CC)CC1CCCCN1CC(=O)N1c2ccccc2C(=O)Nc2cccnc21 (stereo not drawn) | -5.32% (inactive)
CC(C(=O)O)c1ccc2c(c1)Cc1cccnc1O2 (stereo not drawn) | 0% (inactive)
Cc1c(Cn2ccnc2)c2ccccc2n1CCC(=O)O | 9.17% (inactive)
O=C(O)c1ccc(OCCCOc2ccc(C(=O)O)cc2)cc1 | 1.49% (inactive)
N[C@@H](Cc1ccc(O)cc1)C(=O)O | -0.575% (inactive)
CC(CN(C)C)C(C)(O)Cc1ccc(Cl)cc1 (stereo not drawn) | -1.82% (inactive)
Cc1c(I)c(=O)n(-c2ccccc2)n1C | -0.443% (inactive)
Cc1c(C)c2c(c(C)c1OC(=O)c1cccnc1)CC[C@@](C)(CCC[C@H](C)CCC[C@H](C)CCCC(C)C)O2 | -0.672% (inactive)
O=c1[nH]cnc2nc[nH]c12 | 12.1% (inactive)
NS(=O)(=O)c1cc(-c2nn[nH]n2)c(NCc2cccs2)cc1Cl | -5.03% (inactive)
CC(N)CCCC(C)(C)O (stereo not drawn) | -6.83% (inactive)
CCCNC(C)(C)COC(=O)c1ccccc1 | 4.52% (inactive)
CC(C)(C)C(=O)OCOC(=O)[C@@H]1N2C(=O)[C@@H](NC(=O)[C@H](N)c3ccccc3)[C@H]2SC1(C)C | -0.0533% [at 24.3 µM] (inactive)
O=C(O)Cc1cn(-c2ccccc2)nc1-c1ccc(Cl)cc1 | 0.907% (inactive)
O=C(NCCCN1CCOCC1)c1ccc(Cl)cc1 | 0% (inactive)
O=C(Cn1ccnc1[N+](=O)[O-])NCc1ccccc1 | 1% (inactive)
CCS(=O)(=O)CCn1c([N+](=O)[O-])cnc1C | 11.2% [at 24.3 µM] (inactive)

SMILES | activity change, negative = inhibition
C[C@H]1COc2c(C3(N)CC3)c(F)cc3c(=O)c(C(=O)O)cn1c23 | -6.5% (inactive)
CCN(CC)S(=O)(=O)c1ccc(C(=O)O)cc1 | -1.05% (inactive)
Cc1ccc(S(=O)(=O)NC(=O)NC2CCCCC2)cc1 | 11.2% (inactive)
O=c1[nH]c2cc(C(F)(F)F)c(N3CCOCC3)cc2n(CP(=O)(O)O)c1=O | -2.32% (inactive)
O=C(O)Cc1ccc(CCNS(=O)(=O)c2ccc(Cl)cc2)cc1 | 0% (inactive)
Cc1ncc(CO)c(CN)c1O | 8.7% (inactive)
CCOC(N)=O | 1.76% (inactive)
NS(=O)(=O)c1cc2c(cc1C(F)(F)F)NCNS2(=O)=O | 3.03% [at 24.3 µM] (inactive)
CC(=O)Oc1cccc(C)c1 | -6.24% (inactive)
O[C@@H]1CO[C@H]2[C@@H]1OC[C@@H]2O | -3.03% (inactive)
COc1cc(O)cc(O)c1 | 6.7% (inactive)
COc1ccc(NS(=O)(=O)c2ccc(N)cc2)nn1 | -0.179% [at 24.3 µM] (inactive)
NCC1CCC(C(=O)Oc2ccc(CCC(=O)O)cc2)CC1 (stereo not drawn) | -3.81% (inactive)
CC(=O)NCc1c(I)c(NC(C)=O)c(I)c(C(=O)O)c1I | 7.25% (inactive)
O=C(/C=C/c1ccccc1)OCc1ccccc1 | -1.05% (inactive)
Cc1cc(-n2nc3ccc(Cl)cc3n2)c(O)c(C(C)(C)C)c1 | 4.59% (inactive)

target: Ubiquitin carboxyl-terminal hydrolase 1 (Homo sapiens) (UniProt O94782); assay: Inhibitors of USP1/UAF1: Pilot qHTS (AID 504865); settings: purified USP1/UAF1, Ub-rhodamine cleavage fluorescence; series mostly up to 114 µM; activity change, negative = inhibition: at the top concentration;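 note: rhodamine fluorescence freed from ubiquitin-rhodamine substrate followed over time; top concentration of the series differs between compounds; nearly all actives have a fitted effect of over 35% in size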
How it was run: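 Kinetic fluorescence assay: 1nM USP1/UAF1, 15 min compound preincubation, then 150nM Ub-Rho; 480/540 nm.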

Sequence of Ubiquitin carboxyl-terminal hydrolase 1 (Homo sapiens) (O94782 whole entry, looked up): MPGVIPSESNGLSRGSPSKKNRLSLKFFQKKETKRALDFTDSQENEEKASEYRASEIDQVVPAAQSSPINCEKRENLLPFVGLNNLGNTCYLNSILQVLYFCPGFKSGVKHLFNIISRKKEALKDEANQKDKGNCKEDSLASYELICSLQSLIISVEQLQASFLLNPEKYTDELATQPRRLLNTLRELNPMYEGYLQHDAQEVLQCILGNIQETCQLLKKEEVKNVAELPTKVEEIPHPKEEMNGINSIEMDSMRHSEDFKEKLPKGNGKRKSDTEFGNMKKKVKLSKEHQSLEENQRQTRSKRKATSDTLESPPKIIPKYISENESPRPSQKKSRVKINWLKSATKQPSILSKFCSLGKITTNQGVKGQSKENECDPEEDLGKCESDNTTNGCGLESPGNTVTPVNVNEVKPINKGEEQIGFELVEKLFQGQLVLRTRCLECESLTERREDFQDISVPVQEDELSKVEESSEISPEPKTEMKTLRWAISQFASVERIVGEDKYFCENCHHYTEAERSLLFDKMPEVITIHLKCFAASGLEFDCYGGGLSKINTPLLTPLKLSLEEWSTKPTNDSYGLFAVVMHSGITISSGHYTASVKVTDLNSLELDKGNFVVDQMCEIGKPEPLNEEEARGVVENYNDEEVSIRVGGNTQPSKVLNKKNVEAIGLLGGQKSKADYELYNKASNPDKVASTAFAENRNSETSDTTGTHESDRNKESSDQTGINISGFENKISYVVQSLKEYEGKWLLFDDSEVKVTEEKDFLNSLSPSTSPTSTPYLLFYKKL

SMILES | activity change, negative = inhibition
CC(C(=O)O)c1ccc2c(c1)Cc1cccnc1O2 (stereo not drawn) | -1.27% (inactive)
Cc1c(Cn2ccnc2)c2ccccc2n1CCC(=O)O | -4.63% (inactive)
O=C(O)c1ccc(OCCCOc2ccc(C(=O)O)cc2)cc1 | -9.96% (inactive)
N[C@@H](Cc1ccc(O)cc1)C(=O)O | 0.956% (inactive)
CC(CN(C)C)C(C)(O)Cc1ccc(Cl)cc1 (stereo not drawn) | -1.81% (inactive)
Cc1c(I)c(=O)n(-c2ccccc2)n1C | -7.33% (inactive)
Cc1c(C)c2c(c(C)c1OC(=O)c1cccnc1)CC[C@@](C)(CCC[C@H](C)CCC[C@H](C)CCCC(C)C)O2 | -8.19% (inactive)
O=c1[nH]cnc2nc[nH]c12 | -7.89% (inactive)
NS(=O)(=O)c1cc(-c2nn[nH]n2)c(NCc2cccs2)cc1Cl | -13.4% (inactive)
CCCNC(C)(C)COC(=O)c1ccccc1 | 1.93% [at 54.9 µM] (inactive)
CC(C)(C)C(=O)OCOC(=O)[C@@H]1N2C(=O)[C@@H](NC(=O)[C@H](N)c3ccccc3)[C@H]2SC1(C)C | 1.51% [at 54.9 µM] (inactive)
O=C(NCCCN1CCOCC1)c1ccc(Cl)cc1 | 2.56% (inactive)
O=C(Cn1ccnc1[N+](=O)[O-])NCc1ccccc1 | -2.89% (inactive)
CCS(=O)(=O)CCn1c([N+](=O)[O-])cnc1C | -6.59% [at 54.9 µM] (inactive)
CCN(CC)S(=O)(=O)c1ccc(C(=O)O)cc1 | -7.52% (inactive)
Cc1ccc(S(=O)(=O)NC(=O)NC2CCCCC2)cc1 | 2.41% (inactive)
O=c1[nH]c2cc(C(F)(F)F)c(N3CCOCC3)cc2n(CP(=O)(O)O)c1=O | -5.94% (inactive)
CCOC(N)=O | -7.7% (inactive)
NS(=O)(=O)c1cc2c(cc1C(F)(F)F)NCNS2(=O)=O | 0.268% [at 54.9 µM] (inactive)
CC(=O)Oc1cccc(C)c1 | -1.45% (inactive)
O[C@@H]1CO[C@H]2[C@@H]1OC[C@@H]2O | -2.92% (inactive)
COc1cc(O)cc(O)c1 | -13.3% (inactive)
COc1ccc(NS(=O)(=O)c2ccc(N)cc2)nn1 | -0.608% [at 54.9 µM] (inactive)
NCC1CCC(C(=O)Oc2ccc(CCC(=O)O)cc2)CC1 (stereo not drawn) | -12.6% (inactive)
CC(=O)NCc1c(I)c(NC(C)=O)c(I)c(C(=O)O)c1I | -8.24% (inactive)
